PubChem BioAssay (NCI)
This is part of a sample that, as a whole, favours compounds with a hit. Of some 83,000 tested, about 20% had one in any assay.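 The test compound was applied at a single concentration to cells in 96-well plates for 48 hours, and percent growth was recorded.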 The source made the active and inactive calls. The calls were made as follows: active = growth percent below 10; inactive = the rest.

How the values were obtained:
Assay in all cases: NCI-60 one-dose screen, 48 h (100 = growth as untreated, 0 = no growth, -100 = all killed)
Settings in all cases: 10 µM
[1] = tested on: HCT-15 colon
[2] = tested on: HT29 colon
[3] = tested on: SNB-75 CNS
[4] = tested on: SNB-19 CNS
[5] = tested on: U251 CNS
[6] = tested on: PC-3 prostate
[7] = tested on: SK-MEL-5 melanoma
[8] = tested on: UACC-62 melanoma
[9] = tested on: LOX IMVI melanoma
[10] = tested on: SK-MEL-28 melanoma

Measured: growth

O=C(NCc1cn(Cc2cccc(Oc3ccccc3)c2)nn1)c1cccnc1Nc1ccccc1
inactive: [1] 30.7% | [2] 47.8% | [3] 54.2% | [4] 67.1% | [5] 42.2% | [6] 44.5% | [7] 40.8% | [8] 53.5% | [9] 45.1% | [10] 47.8%

CCCOCC(O)CNCCN (stereo not given)
inactive: [1] 98.2% | [2] 102% | [3] 93.4% | [4] 102% | [5] 95.5% | [6] 83.4% | [7] 106% | [8] 101% | [9] 104% | [10] 110%

O=NN(CCCl)C(=O)Nc1ccc(NC(=O)N(CCCl)N=O)cc1
inactive: [1] 94.5% | [2] 115% | [3] 64% | [4] 68.6% | [5] 55.7% | [6] 86.5% | [7] 97.1% | [8] 63.9% | [9] 58.5% | [10] 98.8%

COc1ccc(/C=C2\SC(=S)N(CCCN3CCOCC3)C2=O)c(OC)c1
inactive: [1] 91.9% | [2] 96.2% | [3] 99.4% | [4] 99.8% | [5] 97.3% | [6] 93.2% | [7] 90% | [8] 90.8% | [9] 97.8% | [10] 106%

CCOc1nc(-c2ccccc2)cc2c(O)c(C(=O)NC(C)C)[nH]c(=O)c12
inactive: [1] 99.7% | [2] 125% | [3] 103% | [4] 96.9% | [5] 99.8% | [6] 46.4% | [7] 99.5% | [8] 105% | [9] 97.6% | [10] 89.7%

CCc1c(C)[nH]c(=O)c(C(N)=O)c1C#N
inactive: [1] 95.4% | [2] 96.6% | [3] 99.9% | [4] 90.1% | [5] 99.4% | [6] 99.4% | [7] 103% | [8] 88.4% | [9] 109% | [10] 114%

COC(=O)[C@]12CC[C@@H](C)[C@H](C)[C@@H]1C1=CC[C@@H]3[C@@]4(C)C[C@@H](O)[C@H](O)[C@@](C)(CO)[C@@H]4[C@H](O)C[C@@]3(C)[C@]1(C)CC2
active: [1] -51.4% | [2] -90.5% | [3] -37.7% | [4] -23.4% | [5] -94.6% | [6] -34.5% | [7] -95.8% | [8] -64% | [9] -93% | [10] -48.4%

CCOc1cc(Br)c(C(C)NC(=O)c2cccc(OC)c2)cc1OCC (stereo not given)
active: [8] -56.2% | [10] 5.81%
inactive: [1] 59.8% | [2] 17.7% | [3] 76.7% | [4] 98.3% | [5] 58.4% | [6] 64.9% | [7] 45.1% | [9] 73.4%

CC1(C)Cc2c(cn(Cc3ccccc3)c2-c2ccccc2)-c2oncc21
inactive: [1] 101% | [2] 79.6% | [3] 103% | [4] 110% | [5] 88.9% | [6] 86.2% | [7] 83.5% | [8] 86.7% | [9] 90.2% | [10] 112%

c1ccc(CC(NCCNC(Cc2ccccc2)c2ccccc2)c2ccccc2)cc1 (stereo not given)
inactive: [1] 15.5% | [3] 63.3% | [4] 44.4% | [5] 13% | [6] 24.2% | [8] 16% | [10] 50.2%
active: [2] -27.7% | [7] -52.3% | [9] -87.9%

Cc1nn2c(/C=C3/C(=O)Nc4ccc(Cl)cc43)c(-c3ccccc3)nc2s1
active: [3] -35.4%
inactive: [1] 57.1% | [2] 35.1% | [4] 82.4% | [5] 34.8% | [6] 32.3% | [7] 26.3% | [8] 39.3% | [9] 45.3% | [10] 29.2%

COc1ccccc1S(=O)(=O)Nc1ccc2c(c1)CN(C)C(=O)N2
inactive: [1] 40.8% | [2] 22.8% | [3] 17.5% | [4] 54.1% | [5] 50% | [6] 35.3% | [7] 40.5% | [8] 29.3% | [9] 29.1% | [10] 48.9%

CCNC(=S)NN
inactive: [1] 86.1% | [2] 56.2% | [3] 77% | [4] 97.2% | [5] 87.2% | [6] 60.7% | [7] 102% | [8] 99.2% | [9] 96.8% | [10] 107%

Cc1nc2ccc(-n3c(-c4ccc(Cl)cc4)nc4ccccc4c3=O)cc2n1Cc1ccccc1
inactive: [1] 77% | [2] 95.6% | [3] 95.9% | [4] 108% | [5] 89.1% | [6] 58.6% | [7] 66.7% | [8] 78.4% | [9] 91.9% | [10] 107%

COc1ccc(Cn2cc3c(c2-c2cc(OC)c(OC)c(OC)c2)CCc2cnoc2-3)cc1[N+](=O)[O-]
inactive: [1] 34.2% | [2] 13.1% | [3] 18.5% | [4] 43.2% | [5] 39.8% | [6] 27.6% | [7] 16% | [8] 35.4% | [9] 39.6% | [10] 68.9%

O=C(Nc1cccc([N+](=O)[O-])c1)NN1CCCCCC1
inactive: [1] 90.4% | [2] 107% | [3] 105% | [4] 95.6% | [5] 87.2% | [6] 83.1% | [7] 96% | [8] 76.2% | [9] 97.2% | [10] 112%

COc1ccc(-c2nnc(COc3ccc(NC(=O)Nc4ccccc4)cc3F)o2)cc1
inactive: [1] 88.2% | [2] 100% | [3] 68.2% | [4] 86.8% | [5] 85% | [6] 65.5% | [7] 89% | [8] 78% | [9] 89.6% | [10] 98.6%

O=c1[nH]c(=O)n(C2C[C@@H](O)[C@@H](CO)O2)cc1F (stereo not given in full)
active: [7] -69%
inactive: [1] 39% | [2] 27.2% | [3] 20.3% | [4] 41.6% | [5] 34.2% | [6] 44% | [8] 13.9% | [9] 14.1% | [10] 37.9%

COc1cc(Nc2ccnc(N3CCN(c4ccnc5cc(Cl)ccc45)CC3)n2)cc(OC)c1
active: [1] 9.9% | [2] -15.1% | [3] -13.9% | [6] 3.31% | [7] -55.2% | [8] -21.6% | [9] 3.24%
inactive: [4] 39.1% | [5] 12.6% | [10] 11.9%

Brc1ccc(-c2cn3ccnc3c(-c3ccc(Br)cc3)n2)cc1
inactive: [1] 21.6% | [3] 35.6% | [4] 75.8% | [5] 39.2% | [6] 66.3% | [7] 46.3% | [8] 43.6% | [9] 43.2% | [10] 62.2%
active: [2] 9.88%

Cc1cc(Nc2cccc(F)c2)nc(NCc2ccccc2)n1
active: [6] 1.49%
inactive: [1] 15.6% | [2] 22.8% | [3] 50.5% | [4] 29.4% | [5] 11.7% | [7] 33.9% | [8] 16.7% | [9] 18.2% | [10] 43.9%
